Screening data deposited in PubChem BioAssay by National Center for Advancing Translational Sciences (NCATS).
TRHR agonist – qHTS for Small Molecule Agonists and Allosteric Enhancers of Human TRH Receptor: Primary Screen for Agonists; TRHR cells, calcium flux fluo-8, FDSS agonist mode; Thyrotropin-releasing hormone receptor (Homo sapiens), P34981; AID 493084, 2011; 360,000 compounds, 0.18% hits; activation, % at 2 µM
Target sequence (P34981 whole entry, looked up): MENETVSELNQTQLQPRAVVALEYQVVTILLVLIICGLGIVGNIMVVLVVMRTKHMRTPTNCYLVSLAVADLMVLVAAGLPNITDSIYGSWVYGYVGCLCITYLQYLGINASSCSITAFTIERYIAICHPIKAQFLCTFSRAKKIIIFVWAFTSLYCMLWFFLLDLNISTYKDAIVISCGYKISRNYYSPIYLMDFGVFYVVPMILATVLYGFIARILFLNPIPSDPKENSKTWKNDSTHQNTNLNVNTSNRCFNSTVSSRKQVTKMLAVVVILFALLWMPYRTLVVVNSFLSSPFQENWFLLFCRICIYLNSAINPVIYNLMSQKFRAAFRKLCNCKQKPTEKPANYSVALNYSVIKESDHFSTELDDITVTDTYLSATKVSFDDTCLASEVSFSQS
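Read-out: compound-evoked intracellular calcium rise in TRHR cells, fluo-8 dye, kinetic FDSS fluorescence at 1 s/cycle following a 10-cycle baseline. Cells cultured overnight before dye loading (30 min–1.5 h, RT).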
D1 PAM – Potentiators of Human D1 Dopamine Receptor: qHTS; D(1A) dopamine receptor (Homo sapiens), P21728; HEK293 TREx D1 cells, calcium flux, dopamine EC20 potentiation; potentiation, % at 10 µM; 360,000 compounds, 0.036% hits; AID 504651, 2011; in the data active means potentiation above about 30%
D1 antagonist – Antagonist of Human D 1 Dopamine Receptor: qHTS; HEK293 TREx D1 cells, calcium flux, dopamine EC80; hits give low values; D(1A) dopamine receptor (Homo sapiens), P21728; AID 504652, 2011; 360,000 compounds, 3.2% hits; activity change, negative = inhibition, % at 10 µM; in the data active means activity change below about -30%
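Inducible Hek293 Trex D1 cells (tetracycline, overnight, 30 C). Calcium dye 30–90 min RT. Antagonist mode: EC80 dopamine added after 180 s compound read.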
D1 ag – Allosteric Agonists of the Human D1 Dopamine Receptor: qHTS; AID 504660, 2011; 360,000 compounds, 1% hits; activation, % at 2 µM; HEK293 T-REx D1 cells, calcium flux, agonist mode
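Agonism was scored from calcium flux recorded over 180 s (1 read/s) after pintool compound addition, following a 10-cycle baseline. Cells were inducible force-coupled HEK293 TREx D1, plated overnight at 30 C and loaded with no-wash calcium dye.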
TRHR PAM – qHTS for Small Molecule Agonists and Allosteric Enhancers of Human TRH Receptor: Primary Screen for Enhancers; Thyrotropin-releasing hormone receptor (Homo sapiens), P34981; TRHR cells, fluo-8 calcium fluorescence, EC20 TRH enhancement; enhancement, % at 2 µM; 360,000 compounds, 0.66% hits; AID 493056, 2011; in the data active means enhancement above about 30%
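Enhancer read-out: after compound pinning and an initial kinetic agonist-mode read, an EC20 of TRH (10 nM final) was injected and fluo-8 calcium signal (Ex 480/Em 530) followed at 1 s/cycle for 100 cycles in TRHR-expressing cells.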
Numbers stand for hits; – = inactive; · = not tested or not shown; ! = not confirmed by another sample. In the library only some 4.6% were active in any assay of this set; here they are far more common. Unless noted, no stated cut-off is given here; in the data, active means activation above about 30%; inactive means the rest.

SMILES | TRHR agonist | D1 PAM | D1 antagonist | D1 ag | TRHR PAM
N#Cc1cc(N)ccc1Sc1ccc(Cl)cc1 | – | – | -32 | – | –
O=C(c1cc(-c2ccc(Cl)cc2)on1)N1CCc2ccccc2C1 | – | – | – | – | –
O=C(c1ccco1)N(Cc1cccc([N+](=O)[O-])c1)c1ccc(Br)cc1 | – | – | -36 | – | –
O=C(CCCn1c(=O)[nH]c2cc(Cl)ccc2c1=O)NCCCN1CCCC1 | – | – | – | – | –
CN1C(=O)c2cccc3c(S(=O)(=O)N4CCCC4C(=O)O)ccc1c23 (stereo unspecified) | – | – | -38 | – | –
Cc1ccc(NC(=O)CCCn2c(=O)c3cccn3c3ccccc32)c(Cl)c1 | – | – | – | – | –
O=C(OC(C(=O)NCc1ccccc1)c1ccccc1)c1ccco1 (stereo unspecified) | – | – | – | – | –
CCCOC(=O)CN1C(=O)c2ccc(C(=O)OCCC)cc2C1=O | – | – | – | – | –
O=C(Nc1ccc(N2CCCC2)c(Cl)c1)c1ccco1 | – | – | – | – | –
COc1ccc(NC(=O)c2cnn(-c3ccc(F)cc3F)c2C2CCN(C(=O)OC(C)(C)C)CC2)cc1Cl | – | – | – | – | –
CCOC(=O)C1=C(COC(=O)Cc2ccc(OC)c(OC)c2)NC(=O)NC1C (stereo unspecified) | – | – | – | – | –
NCCN1CCN(CCN)CC1 | – | – | – | – | –
O=C(Nc1ccc(Nc2ccccc2)cc1)c1ccc(F)cc1 | – | – | – | – | –
COC(=O)c1ccccc1NC(=O)Cn1c(=O)n(CCCC(=O)NCCc2ccc(OC)c(OC)c2)c(=O)c2ccccc21 | – | – | -31.9 | – | –
COc1ccccc1N1CCN(C(c2cccs2)c2nnnn2C2CCCC2)CC1 (stereo unspecified) | – | – | -35 | – | –
O=c1c2sc3ccccc3c2n(Cc2ccccc2)c(=O)n1CCc1ccccc1 | – | – | -52.2 | – | –
CC(C)N1CCc2c(sc(NC(=O)c3ccc4ccccc4c3)c2C(N)=O)C1 | 31 | – | – | – | –
CCCCCCc1cc2cc(S(=O)(=O)c3ccc(Cl)cc3)c(=O)oc2cc1O | – | – | – | 32 | –
COc1cccc(CNC(=O)C2CCCN(c3ncnc4onc(-c5ccc(F)cc5)c34)C2)c1 (stereo unspecified) | – | – | – | – | –
COc1ccc(CNC(=O)c2sc3nc4n(c(=O)c3c2C)CCCCC4)cc1 | – | – | – | 50 | –
Cc1nc2ccc(-c3ccccc3)cc2o1 | – | – | -46 | – | –
CNCCOc1ccccc1-c1ccccc1 | – | – | – | – | –
CN(C)S(=O)(=O)c1ccc(C(=O)NNC(=O)c2ccccc2-n2cccc2)cc1 | – | – | – | – | –
CCCn1nnnc1SCC(=O)NC1CCCC1 | – | – | – | – | –
COC(CNC(=O)CCc1c(C)nc2c(-c3ccc(F)cc3)c(C)nn2c1C)OC | – | – | – | – | –
SMILES | TRHR agonist | D1 PAM | D1 antagonist | D1 ag | TRHR PAM
O=c1c2cc(NC(=S)N3CCC(N4CCCCC4)CC3)ccc2nc2n1CCCCC2 | – | – | -38 | – | –
CCOC(=O)C1=C(C)N=C2SC(CC)C(=O)N2C1c1cccc(F)c1 (stereo unspecified) | – | – | – | – | –
O=[N+]([O-])/C(=C\Nc1ccccc1)S(=O)(=O)c1ccccc1 | – | – | -87.5 | – | –
O=C(Nc1ccc(F)cc1)c1cc(S(=O)(=O)N2CCOCC2)cs1 | – | – | -61 | – | –
Cc1ccc(OCCn2nc3ccccc3n2)c(C)c1 | – | – | – | – | 39.4
CC(=Nc1ccc(Br)cc1)c1sc2ccccc2c1O | – | – | – | 62 | –
COc1cccc2cc(-c3nc(-c4cccs4)no3)c(=O)oc12 | – | – | – | – | –
Cc1ccc(NC(=O)COc2coc(CN3c4ccccc4CC3C)cc2=O)c(C)c1 (stereo unspecified) | – | – | – | – | –
Cc1nnc(NC(=O)NC(C)N2C(=O)C3C4C=CC(C4)C3C2=O)s1 (stereo unspecified) | – | – | – | – | –
CS(=O)(=O)c1ccc(Cl)c(NC(=O)CCl)c1 | – | – | – | – | –
O=C(Nc1cccc(Cl)c1)c1cnccn1 | – | – | – | – | –
COc1ccc2c(CC(=O)Nc3ccc(N4CCOCC4)cc3)coc2c1 | – | – | – | – | –
COc1ccc(Cn2ccnc2SCC(=O)Nc2ccccc2F)cc1 | – | – | -30.9 | – | –
COCCCNCCCCOc1ccc(OCc2ccccc2)cc1 | – | – | – | 35.1 | –
COc1ccc(NC(=O)CSc2nc(O)c(Cc3ccccc3)c(=O)[nH]2)cc1 | – | – | – | – | 31.7
O=C1CCCC2=C1C(c1ccc(O)cc1)c1c(ccc3ccccc13)N2 (stereo unspecified) | – | – | -53 | – | –
CCN(CC1COc2ccccc2O1)S(=O)(=O)c1ccc(C)cc1 (stereo unspecified) | – | – | -33 | – | –
Fc1ccccc1Cc1noc(CN(Cc2ccccn2)CC2CCCO2)n1 (stereo unspecified) | – | – | – | – | –
CCOC(=O)c1ccc(S(=O)(=O)NC2CCC(C)CC2)cc1 (stereo unspecified) | – | – | – | – | –
COc1ccc(C(=O)NCc2cc(C)nc3ccccc23)cc1OC | – | – | – | – | –
Cc1cccc(NC(=O)c2sc3nc4c(cc3c2N)CN(Cc2ccccc2)CC4)c1 | – | – | – | – | –
S=c1[nH]nc(-c2cccnc2)n1-c1ccc2c(c1)OCCO2 | – | – | -46 | – | –
CC(C)(C)NC(=O)C(c1ccccn1)N(C(=O)c1ccc2c(c1)OCCO2)C1CCCC1 (stereo unspecified) | – | – | -39 | – | –
CN(c1ccc(OCC(=O)OCC(=O)Nc2ccccc2F)cc1)S(=O)(=O)c1cccs1 | – | – | -40 | 36 | –
CCN(C(=O)c1sc2nc3n(c(=O)c2c1C)CCCC3)c1ccccc1F | – | – | -37 | 35 | –
CC(=O)Nc1ccc(SC[C@H](Cc2ccccc2)N2CCN(CCc3ccccc3)CCC2=O)cc1 | – | – | -33 | – | –
CCCCCCc1cc2cc(C(=O)NCc3ccccc3)c(=N)oc2cc1O | – | – | – | – | –
O=C(NCc1cccs1)C1CCN(C(=O)NCc2ccccc2)CC1 | – | – | -84.4 | – | –
Cc1ccc(C2C(C(=O)c3cccs3)=C(O)C(=O)N2c2nnc(C)s2)cc1 (stereo unspecified) | 56 | – | – | 141 | –
